The list is not random: actives were taken first. Their share in the collection is about 3.8%.
ATXN viability – reduces viability in counter-screen for ATXN expression inhibitors; S2 cells (HEK-293 line with an ATXN2-luciferase reporter) viability, CellTiter-Fluor protease fluorescence, 24 h; Potency, µM (titrated, usually from 56.7 µM), hits mostly cytotoxic; AID 651635; actives 0.49% (n = 400,000); further: nearly all actives have a fitted effect of over 40% in size
ATXN2 expr inh – ATXN2 expression inhibition; HEK-293 ATXN2-luciferase reporter, luminescence, 24 h; Potency, µM (series often up to 57 µM), without a hit: top-dose activity change, negative = inhibition, hits mostly inhibitors; actives 0.72% (n = 360,000); AID 1745845; further: on the % scale 0 is the no-effect control and ±100 the full control effect; nearly all actives have a fitted effect of over 55% in size
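qHTS (up to 57 uM final) was run with 24 h compound exposure of reporter cells at 37 °C. Each well was multiplexed: SteadyGlo luminescence measured ATXN2-luciferase expression after a fluorogenic Gly-Phe-AFC viability readout (25 uM final).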
HepG2 viability – counter-screen for TGF-b inhibitors: cytotoxicity in HepG2 cells; HepG2 CAGA-GFP viability, ATP luminescence, 18 h; Potency, µM (series often up to 46.1 µM), for the others: at the top dose activity change, negative = cytotoxicity, hits mostly cytotoxic; actives 0.76% (n = 410,000)
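HepG2 CAGA-GFP cells (1000/well, DMEM with 1% FBS) received compound, then TGF-beta at 500 pg/mL final, and were incubated 18 hours at 37 degrees C. Viability was read by CellTiter-Glo luminescence. Media-only wells were set as complete cell-killing and DMSO as no toxicity.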
TGFb inhibitor – inhibitors of TGF-b signaling. HepG2 CAGA-GFP TGF-b/SMAD3 reporter, GFP fluorescence, 18 h; TGF-beta stimulated, 500 pg/mL final. AID 588855. Potency, µM (titrated, usually from 46.1 µM), inactives show at the top dose activity, negative = inhibition, hits mostly inhibitors. actives 1.2% (n = 410,000); further: on the % scale 0 is the no-effect control and ±100 the full control effect; nearly all actives have a fitted effect of over 65% in size
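GFP signal (ex488/em500-530) from TGF-beta-stimulated HEPG2 CAGA-GFP cells, 500 pg/mL final, 18 h at 37 degrees C in DMEM plus 1% FBS, normalized to unstimulated and DMSO-stimulated controls.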
HT1080NT lethal – kills 2HG-producing HT-1080-NT fibrosarcoma cells. HT-1080-NT fibrosarcoma viability, CellTiter-Glo ATP luminescence, 48 h. Potency, µM (highest dose often 46.1 µM), inactives show at the top dose activity, negative = less viability, actives largely listed as cytotoxic. actives 1.6% (n = 360,000). AID 686970;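 further: NT is the 2HG producing partner of a matched IDH1 knockdown line; 0% = DMSO-treated cells and -100% = media-only wells without cells; nearly all actives have a fitted effect of over 55% in size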
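HT-1080-NT; 750 cells/well; 5% FBS RPMI; 48 h compound, 37 degrees C; CellTiter-Glo luminescence; curve fitting and curve-class assignment.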
HT1080 IDH1KD tx – HT-1080 IDH1 knockdown cell toxicity (counter line); HT-1080 IDH1 knockdown viability, ATP luminescence, 48 h; Potency, µM (top dose mostly 46.1 µM), inactives show at the highest dose activity, negative = toxicity, most hits filed as cytotoxic; actives 2% (n = 360,000); AID 686971;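 further: 0% = DMSO wells and -100% = cell-free medium wells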
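% activity derives from luminescence (CellTiter-Glo), normalised to DMSO and no-cell wells. HT-1080-IDH1KD cells, 750/well, had 48 h compound exposure at 37 °C.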
* marks the source's active call; other numbers are inactive results; i = inactive; u = inconclusive; x = no result shown; [ ] = remark or other dose. The call rests on the fitted dose curve; in most records, active means well fitted curve in the direction sought with a large enough effect; inconclusive means small, poorly fitted or top-dose-only effect, or another doubt; inactive means no such curve, though single readings can be large; an effect the other way counts as inactive or inconclusive. Potency means the concentration at half of the fitted maximal effect.

SMILES	ATXN viability	ATXN2 expr inh	HepG2 viability	TGFb inhibitor	HT1080NT lethal	HT1080 IDH1KD tx
CCOC(=O)c1[nH]c(C)c(C(=O)Nc2ccc(C)c(F)c2)c1C	i	-7.9%	-35.7%	-12.9%	10µM*	3.55µM*
CCCc1nc2ccccc2c(=O)n1/N=C/c1ccccc1O	i	14.3%	-36.1%	2.82µM*	u	u
Cc1cccc(-c2nc3c4ccccc4nc(NCc4ccc(Cl)cc4)n3n2)c1	x	x	-4.8%	4.3%	x	x
COc1cc(CNC(=O)Nc2nc(C(N)Cc3ccc(C(F)(F)F)cc3)cs2)cc(OC)c1OC (stereo not drawn)	u	u	-94.8%	u	u	u
O=C(c1cnc(N2CCCCC2)c2ccccc12)N1CCN(c2cccc(Cl)c2)CC1	x	x	-5.4%	u	x	x
COc1cc(C)c(C)cc1S(=O)(=O)Nc1cccc(-c2ccc(N3CCOCC3)nn2)c1	u	-9.5%	-15.7%	u	x	x
Cc1cc(/C=C/c2c(C)cnc3ccccc23)ccc1N(C)C	x	x	-66.1%	u	x	x
O=C(c1ccccc1)N1N=C(C(F)(F)F)CC1(O)c1ccccc1O (stereo not drawn)	u	x	7.08µM*	8.91µM*	-10.8%	-18.0%
O=c1nc2s/c(=C\c3ccc(-c4ccccc4[N+](=O)[O-])o3)c(=O)n2nc1-c1ccccc1	u	2.5%	7.3%	1.7%	-5.5%	0.3%
O=[N+]([O-])c1cc(Cl)ccc1N1CCCC1	i	-1.7%	-9.6%	-2.1%	0.2%	7.0%
CCCC1OC2C[C@@H]3[C@H]4CCC5=CC(=O)C=C[C@]5(C)[C@H]4C(O)C[C@]3(C)[C@]2(C(=O)CO)O1 (stereo partly drawn)	x	0.4%	-27.9%	-3.8%	x	x
Oc1cc(NCc2ccc(F)cc2)cc2cccnc12	u	u	11.2µM*	u	x	x
COC(=O)c1ccc(CCc2cc(O)ccc2O)cc1	u	u	-9.6%	0.0%	25.9µM*	u
O=C(Nc1ncc(Cc2ccccc2)s1)C1CCN(C(=O)c2ccco2)CC1	x	x	-2.7%	2.6%	x	x
Cc1c(C(=O)N2CCOCC2)sc(NC(=O)c2ccc([N+](=O)[O-])cc2)c1C#N	u	u	6.9%	23.4%	7.3%	14.8%
COCc1cc(CN2CCCC2)c(O)c2ncccc12	u	u	-25.9%	u	1.12µM*	0.631µM*
COc1cc2c(c(OC)c1OC)-c1ccc(SC)c(=O)cc1C(NC(=O)c1ccccc1)CC2 (stereo not drawn)	u	12.0%	1.1%	u	u	u
CCOc1ccccc1CNC(=O)C1CCN(C(=O)N2CC(C)Oc3ccc(C)cc32)CC1 (stereo not drawn)	u	-21.2%	-30.9%	-28.8%	-2.0%	0.1%
CC(C)OC(=O)c1cc(NC(=S)Nc2ccc([N+](=O)[O-])cc2)cc(C(=O)OC(C)C)c1	x	u	-10.9%	-6.1%	u	20.6µM*
COc1cccc(NC(CNS(=O)(=O)c2ccc(Cl)cc2)c2ccccc2)c1 (stereo not drawn)	u	u	-101.5%	11.2µM*	x	x
Oc1cccc(-c2nc(-c3cccs3)c(-c3cccs3)[nH]2)c1	x	x	-85.8%	14.1µM*	x	x
Oc1ccc(NCc2ccccc2OCc2ccc(Cl)cc2)cc1	x	x	12.6µM*	5.62µM*	x	x
CCC1=Nc2cc(C(=O)NCCCOC)ccc2Sc2ccccc21	u	3.4%	9.6%	0.0%	0.651µM*	1.03µM*
COc1ccc(CCNC(=O)c2cc(-c3ccc(C)c(C)c3)nc3ccccc23)cc1OC	u	-5.1%	-35.8%	-22.9%	x	x
CCCSc1ncc(Cl)c(C(=O)Nc2nc3ccc(C)cc3s2)n1	x	x	-0.5%	x	x	x
SMILES	ATXN viability	ATXN2 expr inh	HepG2 viability	TGFb inhibitor	HT1080NT lethal	HT1080 IDH1KD tx
Cc1cc2cc(CCNS(=O)(=O)c3ccc(Br)cc3)c(=O)[nH]c2cc1C	i	u	-10.3%	-24.7%	x	x
CCn1cc2nc(SCC(=O)Nc3ccccc3C(F)(F)F)n(Cc3ccc(C)cc3)c(=O)c2n1	i	-28.6%	-9.9%	-8.5%	x	x
O=C(O)Cc1sc(Nc2cccc3ccccc23)nc1-c1ccc(Cl)cc1	i	-36.9%	-0.1%	-6.9%	11.6µM*	-19.6%
O=C(O)c1cccc(N/N=C/c2cn(-c3ccccc3)nc2-c2cccs2)c1	i	110.6%	-19.2%	0.9%	-14.9%	-9.0%
CC1=NN(c2ccccc2)C(=O)C1N=Nc1ccccc1 (stereo not drawn)	i	82.4%	-14.1%	0.0%	21.9%	3.5%
Cn1nnnc1Sc1ccc([N+](=O)[O-])cc1Cl	i	-9.6%	-3.1%	8.5%	1.7%	-22.2%
CCCc1ccc(-c2cc(NC(=O)CSc3nnc(N)s3)n(-c3ccccc3)n2)cc1	i	85.9%	-16.9%	u	16.4µM*	u
C=CCc1c(C)nc(-c2ccccc2)nc1Nc1ccccc1O	i	-1.2%	-28.9%	u	u	16.4µM*
CCC(C(=O)NC(=O)NC(C)=O)c1ccccc1 (stereo not drawn)	i	-2.7%	x	x	x	x
COCCn1c(C)cc(C(=O)CSc2nnc3ccccn23)c1C	i	7.08µM*	-23.9%	-1.0%	-2.1%	-11.0%
Oc1ccc2ccccc2c1/C=C/c1ccc2c(Br)cc(Br)c(O)c2n1	u	u	-83.3%	u	u	29.1µM*
Cc1cc(NC(=O)c2ccc(Br)o2)ccc1NC(=O)c1ccco1	i	8.0%	10µM*	15.3%	u	u
CCCOc1ccc2c(c1)C(=NN=C(N)N)c1cc(OCCC)ccc1-2	25.1µM*	20µM*	-104.0%	u	u	u
COC(=O)N/N=C/c1cn(CCOc2ccc(OC)cc2)c2ccccc12	i	-23.6%	-36.5%	u	-10.3%	-11.1%
N#Cc1cccc(C=C(C(=O)c2ccccc2)c2ccccc2)c1	x	x	x	x	26.4µM*	u
Cc1ccc(S(=O)(=O)N2CCN(c3nc(-c4cnccn4)nc4ccccc34)CC2)cc1	x	x	x	x	0.8%	1.1%
Cc1cc(OCC(=O)Nc2ccc(Br)cc2)cc2c1C(=O)CC(C)(C)O2	i	12.6µM*	-7.0%	u	-16.2%	-3.1%
NS(=O)(=O)c1ccc(NC(=O)c2cnn3c2NC(=C2CC2)C=C3C(F)F)cc1	x	x	-29.0%	-23.9%	x	x
Cc1ccc(Nc2nc(N)c([N+](=O)[O-])c(NCc3ccco3)n2)cc1C	u	-8.1%	-69.2%	15.8µM*	-24.6%	u
N#Cc1c(Nc2ccccc2)s[nH]c1=O	i	-12.3%	-6.5%	u	-26.7%	-10.7%
c1ccc(COc2cccc(-c3cc4nc(NCCCn5ccnc5)ccn4n3)c2)cc1	u	u	-43.2%	u	16.4µM*	23.1µM*
CCCC(=O)N(c1ccc2oc(-c3ccccc3)c(C(=O)OCC)c2c1)S(=O)(=O)c1ccc(C)cc1	x	x	-0.6%	-21.0%	x	x
